From ChEMBL document CHEMBL3988442, “University of Dundee, Small-Polar-MMV Screening Library” (2021) come the findings set out here.

Common to all, as to design: scale not given: direction of the effect not stated beside the values
For assay [1], the target named is Protein translocase subunit SecA (Escherichia coli (strain K12)) (UniProt P10408). Put plainly: Assay to Identify E. coli SecA ATPase Inhibitors. The conditions noted are these: 30 µM. The format is functional.
The target in assay [2] is T1, Ubiquitin-activating enzyme e1, putative (Leishmania donovani (strain BPK282A1)) (UniProt E9BSI1).
T1 sequence (whole entry): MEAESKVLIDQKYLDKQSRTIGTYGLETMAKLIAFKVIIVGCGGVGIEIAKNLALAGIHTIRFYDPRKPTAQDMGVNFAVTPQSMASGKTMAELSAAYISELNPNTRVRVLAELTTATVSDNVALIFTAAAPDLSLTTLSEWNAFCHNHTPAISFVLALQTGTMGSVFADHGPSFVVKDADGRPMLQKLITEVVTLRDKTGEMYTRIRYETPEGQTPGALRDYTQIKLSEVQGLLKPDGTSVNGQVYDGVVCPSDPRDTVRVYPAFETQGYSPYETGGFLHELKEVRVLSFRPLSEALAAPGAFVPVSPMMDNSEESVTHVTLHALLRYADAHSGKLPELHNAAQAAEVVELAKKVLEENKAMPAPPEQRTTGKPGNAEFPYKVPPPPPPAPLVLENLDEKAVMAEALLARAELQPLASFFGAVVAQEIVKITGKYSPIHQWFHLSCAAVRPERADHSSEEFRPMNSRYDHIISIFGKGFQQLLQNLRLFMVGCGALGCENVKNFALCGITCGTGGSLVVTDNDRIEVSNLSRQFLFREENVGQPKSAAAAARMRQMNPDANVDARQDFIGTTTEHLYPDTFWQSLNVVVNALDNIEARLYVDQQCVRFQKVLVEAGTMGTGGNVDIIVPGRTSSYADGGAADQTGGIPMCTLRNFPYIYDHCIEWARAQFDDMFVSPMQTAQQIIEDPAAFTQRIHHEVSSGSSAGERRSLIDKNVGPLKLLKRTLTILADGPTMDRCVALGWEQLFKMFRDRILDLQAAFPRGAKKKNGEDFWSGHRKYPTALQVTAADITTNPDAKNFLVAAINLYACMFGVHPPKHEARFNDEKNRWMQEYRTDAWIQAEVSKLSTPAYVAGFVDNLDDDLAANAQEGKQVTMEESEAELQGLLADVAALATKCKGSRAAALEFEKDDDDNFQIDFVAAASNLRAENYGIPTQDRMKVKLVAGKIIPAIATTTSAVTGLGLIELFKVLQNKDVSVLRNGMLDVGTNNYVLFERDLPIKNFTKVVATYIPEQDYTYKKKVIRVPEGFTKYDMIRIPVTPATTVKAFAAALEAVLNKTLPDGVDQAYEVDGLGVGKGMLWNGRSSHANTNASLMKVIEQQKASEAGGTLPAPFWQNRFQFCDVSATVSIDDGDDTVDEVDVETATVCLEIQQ
Put plainly: Leishmania donovani Ubiquitin Activating Enzyme (LdE1). The class given is functional. The following applies: 30 µM.

Assay [3] deals with AMP-activated protein kinase, AMPK (Homo sapiens) (UniProt P54646+O43741+P54619+Q9UGJ0+Q9Y478+Q13131+Q9UGI9). As to the kind of experiment: AMP-dependent Kinase enzyme assay. An in vitro enzyme assay that detects ADP turnover that is directly proportional to AMPK activity. This uses naive AMPK that is activated during the assay with MK-8722. The format is functional. The conditions noted are these: 30 µM.

Assay [4] addresses Sialic acid-binding Ig-like lectin 9 (Homo sapiens) (UniProt Q9Y336). Put plainly: Hs-Siglec9 ALPHAscreen SOP 20170721. The following applies: 10 µM. For orientation: Bead proximity is the source of the signal in Alpha formats.
The next assay concerns Trypanosoma cruzi. As to the kind of experiment: Trypanosoma cruzi phosphomannomutase and mannose-1-phosphate guanylyltransferase assay. The conditions noted are these: 10 µM. The class given is functional.
For assay [5], the target named is T2, Arginase-2, mitochondrial (Homo sapiens) (UniProt P78540).
T2 sequence (whole entry): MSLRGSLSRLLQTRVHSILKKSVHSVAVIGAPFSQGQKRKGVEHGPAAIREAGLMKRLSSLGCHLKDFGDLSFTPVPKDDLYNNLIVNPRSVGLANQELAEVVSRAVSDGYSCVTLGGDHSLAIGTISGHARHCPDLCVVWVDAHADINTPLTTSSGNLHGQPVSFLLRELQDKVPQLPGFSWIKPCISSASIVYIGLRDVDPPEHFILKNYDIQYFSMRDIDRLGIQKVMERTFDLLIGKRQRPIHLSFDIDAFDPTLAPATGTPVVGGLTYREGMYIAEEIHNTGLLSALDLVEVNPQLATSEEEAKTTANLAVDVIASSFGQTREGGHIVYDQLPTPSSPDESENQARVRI
As to the kind of experiment: in vitro enzyme assay to detect the production of urea directly proportional to the activity of Arginase II. Note: in the data most compounds retested in dose-response had high values. The format is functional. The conditions noted are these: 33.3 µM.

Assay [6] has as its target T3, Proteasome subunit beta (Trypanosoma cruzi) (UniProt O96673).
T3 sequence (whole entry): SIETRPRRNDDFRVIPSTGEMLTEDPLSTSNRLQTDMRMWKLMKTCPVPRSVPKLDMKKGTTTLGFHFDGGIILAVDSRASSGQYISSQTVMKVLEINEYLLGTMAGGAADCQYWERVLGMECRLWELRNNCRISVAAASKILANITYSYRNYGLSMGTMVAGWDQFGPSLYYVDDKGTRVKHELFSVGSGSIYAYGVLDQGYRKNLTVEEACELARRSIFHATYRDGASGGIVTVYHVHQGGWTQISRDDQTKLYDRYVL
Put plainly: Trypanosoma cruzi proteasome chymotrypsin-like activity (TcProtChymo) assay. Note: in the data most compounds retested in dose-response had high values. The format is functional. The following applies: 9.37 µM.

The species named for a further assay is Homo sapiens. Put plainly: To identify inhibition of the IFN signalling (Jak-Stat) pathway via expression of an eGFP reporter gene under the control of an IFN-stimulated response element (ISRE) containing MxA promoter. The format is functional. The following applies: 30 µM. (In general: In a reporter assay the amount or activity of a reporter protein is the signal.)

Assay [7] has as its target T4, Tyrosyl-tRNA synthetase, putative (Trypanosoma cruzi (strain CL Brener)) (UniProt Q4DSP6).
T4 sequence (whole entry): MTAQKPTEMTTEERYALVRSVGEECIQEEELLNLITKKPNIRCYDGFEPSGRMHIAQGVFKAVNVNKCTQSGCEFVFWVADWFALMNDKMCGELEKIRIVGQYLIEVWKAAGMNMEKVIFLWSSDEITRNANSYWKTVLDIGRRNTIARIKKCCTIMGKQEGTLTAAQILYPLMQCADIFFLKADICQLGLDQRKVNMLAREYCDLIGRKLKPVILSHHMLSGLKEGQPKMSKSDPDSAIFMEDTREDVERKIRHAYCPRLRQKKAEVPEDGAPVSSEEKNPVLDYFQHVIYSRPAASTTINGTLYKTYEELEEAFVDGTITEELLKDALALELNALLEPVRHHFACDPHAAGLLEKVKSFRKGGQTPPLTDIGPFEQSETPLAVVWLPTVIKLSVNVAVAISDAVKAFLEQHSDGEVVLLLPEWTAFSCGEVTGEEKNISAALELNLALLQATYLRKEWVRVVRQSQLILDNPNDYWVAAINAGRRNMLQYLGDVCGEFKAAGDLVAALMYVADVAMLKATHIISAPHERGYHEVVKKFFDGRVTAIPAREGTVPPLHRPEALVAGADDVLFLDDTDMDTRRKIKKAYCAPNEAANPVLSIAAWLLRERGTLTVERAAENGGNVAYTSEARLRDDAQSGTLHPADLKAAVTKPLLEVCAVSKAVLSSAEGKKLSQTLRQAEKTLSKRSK
As to the kind of experiment: Trypanosoma cruzi tyrosyl tRNA synthetase (TcYRS) _High Tyrosine SOP. Note: in the data most compounds retested in dose-response had high values. The class given is functional. The following applies: 30 µM.

Assay [8] concerns the target T4, Tyrosyl-tRNA synthetase, putative (Trypanosoma cruzi (strain CL Brener)). As to the kind of experiment: Trypanosoma cruzi tyrosyl tRNA synthetase (TcYRS) SOP. The format is functional. The following applies: 30 µM.
Assay [9] addresses Chromo domain-containing protein 1 (Saccharomyces cerevisiae (strain ATCC 204508 / S288c) (Baker's yeast)) (UniProt P32657). Put plainly: ScCHD-1 Enzyme Inhibition Assay. Note: in the data most compounds retested in dose-response had high values. The class given is functional. The following applies: 30 µM.

For some assays here: Results with a measured potency or affinity are listed apart.

Chain of Chromo domain-containing protein 1 (Saccharomyces cerevisiae (strain ATCC 204508 / S288c) (Baker's yeast)) (P32657 whole entry, the tested form may be a part): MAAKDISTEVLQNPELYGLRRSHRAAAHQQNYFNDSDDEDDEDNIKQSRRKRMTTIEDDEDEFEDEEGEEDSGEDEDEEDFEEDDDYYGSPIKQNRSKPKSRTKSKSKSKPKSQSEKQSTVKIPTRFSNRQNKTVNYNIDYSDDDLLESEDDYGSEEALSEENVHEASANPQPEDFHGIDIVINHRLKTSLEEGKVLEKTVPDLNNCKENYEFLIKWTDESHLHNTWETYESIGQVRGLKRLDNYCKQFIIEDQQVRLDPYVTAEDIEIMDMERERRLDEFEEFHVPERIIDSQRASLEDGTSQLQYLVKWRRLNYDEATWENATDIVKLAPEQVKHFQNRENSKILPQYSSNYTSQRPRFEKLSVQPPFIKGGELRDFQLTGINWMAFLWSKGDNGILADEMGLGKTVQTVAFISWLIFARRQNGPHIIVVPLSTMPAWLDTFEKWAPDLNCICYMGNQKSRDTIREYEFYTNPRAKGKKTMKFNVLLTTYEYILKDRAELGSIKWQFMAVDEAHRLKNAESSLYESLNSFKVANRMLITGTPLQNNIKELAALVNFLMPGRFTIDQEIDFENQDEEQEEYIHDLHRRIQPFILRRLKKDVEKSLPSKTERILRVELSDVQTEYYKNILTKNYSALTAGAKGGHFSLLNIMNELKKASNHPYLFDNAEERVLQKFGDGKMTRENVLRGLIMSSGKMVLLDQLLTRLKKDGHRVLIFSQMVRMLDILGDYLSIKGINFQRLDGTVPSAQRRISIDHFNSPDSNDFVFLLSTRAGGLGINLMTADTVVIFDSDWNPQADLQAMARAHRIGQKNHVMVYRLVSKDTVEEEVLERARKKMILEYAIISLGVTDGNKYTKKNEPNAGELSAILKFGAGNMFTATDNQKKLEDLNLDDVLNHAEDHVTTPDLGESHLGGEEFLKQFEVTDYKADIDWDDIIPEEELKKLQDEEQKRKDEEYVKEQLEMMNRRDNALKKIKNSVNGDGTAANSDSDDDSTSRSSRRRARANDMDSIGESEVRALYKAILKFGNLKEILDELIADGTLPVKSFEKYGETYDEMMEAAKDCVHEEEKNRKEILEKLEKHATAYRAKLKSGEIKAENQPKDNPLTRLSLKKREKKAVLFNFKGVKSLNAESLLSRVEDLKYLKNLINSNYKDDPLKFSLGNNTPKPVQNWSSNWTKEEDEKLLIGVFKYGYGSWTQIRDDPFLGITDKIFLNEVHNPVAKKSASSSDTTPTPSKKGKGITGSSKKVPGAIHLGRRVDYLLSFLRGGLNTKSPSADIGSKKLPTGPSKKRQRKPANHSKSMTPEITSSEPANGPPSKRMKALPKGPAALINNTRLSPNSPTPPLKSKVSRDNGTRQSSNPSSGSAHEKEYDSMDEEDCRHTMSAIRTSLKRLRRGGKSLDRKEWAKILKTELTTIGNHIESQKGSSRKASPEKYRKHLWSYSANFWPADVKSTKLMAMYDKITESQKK
Chain of Sialic acid-binding Ig-like lectin 9 (Homo sapiens) (Q9Y336 whole entry): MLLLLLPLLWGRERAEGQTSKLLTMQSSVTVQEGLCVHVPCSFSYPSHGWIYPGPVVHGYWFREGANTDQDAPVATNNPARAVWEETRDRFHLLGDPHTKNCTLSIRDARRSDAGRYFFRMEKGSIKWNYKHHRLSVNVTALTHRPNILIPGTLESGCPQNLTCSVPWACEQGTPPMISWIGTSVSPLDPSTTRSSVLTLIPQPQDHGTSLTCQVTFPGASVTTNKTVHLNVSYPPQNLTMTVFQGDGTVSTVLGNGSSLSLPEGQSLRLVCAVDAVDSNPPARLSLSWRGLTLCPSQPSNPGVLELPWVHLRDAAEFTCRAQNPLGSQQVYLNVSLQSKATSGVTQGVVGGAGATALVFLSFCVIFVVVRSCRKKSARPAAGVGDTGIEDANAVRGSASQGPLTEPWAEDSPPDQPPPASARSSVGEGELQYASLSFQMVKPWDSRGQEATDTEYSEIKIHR
Chain of Protein translocase subunit SecA (Escherichia coli (strain K12)) (P10408 whole entry): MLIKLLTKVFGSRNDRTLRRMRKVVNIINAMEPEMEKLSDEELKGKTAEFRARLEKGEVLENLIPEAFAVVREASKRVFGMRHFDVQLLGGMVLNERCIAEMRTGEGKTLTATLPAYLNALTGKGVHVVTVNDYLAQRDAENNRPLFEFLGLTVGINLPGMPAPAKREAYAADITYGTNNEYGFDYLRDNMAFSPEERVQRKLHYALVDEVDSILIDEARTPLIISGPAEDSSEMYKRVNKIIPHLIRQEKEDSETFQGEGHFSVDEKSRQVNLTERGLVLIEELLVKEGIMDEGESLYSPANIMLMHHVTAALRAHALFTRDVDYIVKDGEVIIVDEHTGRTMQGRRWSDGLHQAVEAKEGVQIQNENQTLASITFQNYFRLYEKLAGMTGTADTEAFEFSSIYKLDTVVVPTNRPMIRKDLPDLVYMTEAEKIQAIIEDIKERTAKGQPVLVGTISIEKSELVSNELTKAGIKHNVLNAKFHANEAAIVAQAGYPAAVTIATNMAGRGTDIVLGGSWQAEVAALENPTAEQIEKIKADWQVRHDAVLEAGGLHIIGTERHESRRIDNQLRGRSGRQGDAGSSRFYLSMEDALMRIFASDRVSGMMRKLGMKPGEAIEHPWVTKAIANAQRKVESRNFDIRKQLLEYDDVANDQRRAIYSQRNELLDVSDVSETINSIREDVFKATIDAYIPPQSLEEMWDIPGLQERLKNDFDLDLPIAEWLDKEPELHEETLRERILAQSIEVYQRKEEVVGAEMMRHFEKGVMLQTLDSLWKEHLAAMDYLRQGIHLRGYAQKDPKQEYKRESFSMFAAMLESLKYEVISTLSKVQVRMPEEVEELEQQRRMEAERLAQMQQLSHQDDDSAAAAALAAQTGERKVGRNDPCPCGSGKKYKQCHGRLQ

As to `COC(=O)c1ccc(N2CCN(CCC#N)C(C)C2)cc1` (stereo not given), the Percent Effect in [1] is -7.22%; in assay [2] it was 10.5%; in assay [3], 3.82%; in assay [4] it was -3.31%; in the assay on Trypanosoma cruzi, -8.12%; in assay [5], -0.36%. Moreover, the Percent Effect turned out to be 4.15% in [6]; 5% in the assay filed under Homo sapiens; 5.42% in assay [7]; 3.7% in [8]; 0.577% in assay [9].
In the case of `CN(C)C(=O)CN1CCCCC1c1nc(N)ncc1-c1cccc(F)c1` (stereo not given), the Percent Effect is -4.39% in assay [1]; 21.3% in [2]; 1.75% in assay [3]; -10.4% in assay [4]; 5.12% with Trypanosoma cruzi; -4.43% in assay [5]. Further, the Percent Effect in assay [6] is 17.9%; in the assay listed under Homo sapiens, 6.49%; in [7], 4.25%; in assay [8] it was 14.1%; in [9] it was -4.14%.
`CS(=O)(=O)c1snnc1C1CCN(Cc2ccncc2)CC1`: the Percent Effect in [1] was -6.59%; in [2], 4.05%; in assay [3], 2.28%; in [4], -0.45%; in the assay on Trypanosoma cruzi it was -3.75%; in [5], -2.09%. For the same compound, the Percent Effect was determined as 9.83% in assay [6]; 23.2% in the assay listed under Homo sapiens; 0% in assay [7]; 1.3% in [8]; 5.8% in [9].
For `Cc1cccc(CS(=O)(=O)NCC(O)Cc2ccccc2)c1` (stereo not given), the Percent Effect in assay [1] was -3.31%; in assay [2] it was 5.48%; in [3] it was -2.41%; in assay [4], 8.56%; with Trypanosoma cruzi, 3.33%; in assay [5], 10.4%. Besides, the Percent Effect in assay [6] was 11.2%; in the assay listed under Homo sapiens, 7.9%; in assay [7], 5.38%; in assay [8] it was 12.5%; in assay [9], -5.28%.
Regarding `Cc1cc(C(=O)N2CCC(c3nccn3CCCN(C)C)CC2)no1`, the Percent Effect was 1.38% in assay [1]; 11% in assay [2]; -2.51% in [3]; 3.99% in assay [4]; 2.74% in the assay with Trypanosoma cruzi; 10.9% in [5]. Further, the Percent Effect was 20.8% in assay [6]; 21.1% in the assay filed under Homo sapiens; 6.45% in assay [7]; 17.5% in [8]; -13.1% in [9].
`Cc1cnn(CC2CCCN2C(=O)CCc2c(C)noc2Cl)c1` (stereo not given): the Percent Effect was -2.86% in assay [1]; -2.63% in assay [2]; 5.68% in assay [3]; -4.15% in assay [4]; 7.11% in the assay on Trypanosoma cruzi; 4.73% in assay [5]. For the same compound, the Percent Effect in assay [6] was 13.5%; in the assay listed under Homo sapiens it was -23.3%; in assay [7], 5.32%; in assay [8], 5.2%; in assay [9] it was 1.72%.
`Cc1cnc(CN(C)C2CCN(CCn3cc(C#N)cn3)C2)o1` (stereo not given): the Percent Effect in assay [1] was 2.65%; in [2], 16.2%; in assay [3], -13.3%; in assay [4] it was -2.11%; with Trypanosoma cruzi, -7.83%; in assay [5], -2%. Further, the Percent Effect in assay [6] was 21.4%; in the assay filed under Homo sapiens, 6.73%; in assay [7], 3.45%; in [8], 11.1%; in assay [9], -2.79%.
In the case of `COCCOc1ncccc1CNCc1c(C)nn(C)c1N(C)C`, the Percent Effect in assay [1] is -1.27%; in [2] it was -5.41%; in [3], -15.1%; in assay [4], -0.788%; in the assay with Trypanosoma cruzi it was 1.98%; in assay [5], 3.61%. The Percent Effect in assay [6] is 0.721%; in the assay filed under Homo sapiens it was -9.31%; in assay [7] it was 2.46%; in assay [8], 6.17%; in assay [9], -18.1%.
`Cc1csc(C2CCCN(C(=O)c3cnc4n[nH]c(C)c4c3)C2)n1` (stereo not given): the Percent Effect in [1] was -3.7%; in [2], 10.8%; in assay [3], -5.48%; in assay [4] it was 6.11%; with Trypanosoma cruzi it was 2.36%; in [5], -2%. Besides, the Percent Effect was 2.7% in assay [6]; 16.8% in the assay filed under Homo sapiens; 7.39% in assay [7]; 18.5% in assay [8]; -8.83% in assay [9].
In the case of `CCn1cc(NC(=O)NCC(O)CN2CCc3ccccc3C2)cn1` (stereo not given), the Percent Effect is -1.09% in [1]; 23.4% in assay [2]; -8.59% in assay [3]; -13.8% in [4]; -0.0979% with Trypanosoma cruzi; -6.53% in [5]. In addition, the Percent Effect in assay [6] was 18.2%; in the assay listed under Homo sapiens, 34.1%; in [7] it was 8.57%; in [8], 30.6%; in [9], -18.1%.
